# GLP1R cytotox: cytotoxicity in counter-screen for GLP-1R inverse agonists | 0.13% of 410,000 active | HEK293 cAMP-luciferase reporter cells, luminescence, 24 h | Potency, µM (series often up to 38.3 µM), for inactives: at the highest dose activity change, negative = inhibition, hits mostly inhibitors;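 also: loss of luciferase light is scored as toxicity; potency is read from the fitted curve at half-maximal effect; % is scaled to controls: 0 for no effect and ±100 for the full control effect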
#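 Step one: seed cells (200 cells/uL, DMEM with 10% Nu serum, 1% pen-strep). Step two: 12-hour incubation at 37 deg C. Step three: pin 23 nL compound, incubate 24 hr. Step four: add luciferase reagent, read luminescence 12 min later.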
# DRD3 antagonist: D3 dopamine receptor (human) antagonism; P35462; D3R cells, DiscoveRx beta-arrestin luminescence, antagonist mode; hits give low values; max response, negative = inhibition, %; 2.5% of 360,000 active; AID 652054; in the data active = max response below about -50%; inconclusive = no clear call, values can overlap the other calls; also: % is scaled to controls: 0 for no effect and ±100 for the full control effect
#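 Cells plated overnight at 1500 cells/well, then exposed to library compounds with dopamine controls for 90 minutes at 37 degrees C. DiscoveRx reagent added for 30–60 minutes at room temperature; luminescence read, quantitative HTS format.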
# DRD3 agonist: activates the human D3 dopamine receptor | max activation, % | 0.58% of 410,000 active | AID 652048 | P35462 | D3R DiscoveRx beta-arrestin cells, luminescence, 90 min; in the data active = max activation above about 30%; also: 0% is about no effect
#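 Cells at 1500/well, incubated overnight, then treated with pinned compounds (dopamine as control) for 90 min at 37 degrees C. DiscoveRx reagent added for 30 - 60 minutes at room temperature; luminescence read.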
# GLP1R inv ag: GLP-1 receptor (human) inverse agonism | P43220 | HEK293 GLP-1R CRE-luciferase, luminescence, 24 h; GLP-1R form is constitutively active | Potency, µM (highest dose often 38.3 µM), for the others: top-dose activity change, negative = inhibition, hits mostly inhibitors | 1.6% of 410,000 active; also: potency is read from the fitted curve at half-maximal effect; % is scaled to controls: 0 for no effect and ±100 for the full control effect; nearly all actives have a fitted effect of over 55% in size
# Target sequence (P43220 whole entry, looked up): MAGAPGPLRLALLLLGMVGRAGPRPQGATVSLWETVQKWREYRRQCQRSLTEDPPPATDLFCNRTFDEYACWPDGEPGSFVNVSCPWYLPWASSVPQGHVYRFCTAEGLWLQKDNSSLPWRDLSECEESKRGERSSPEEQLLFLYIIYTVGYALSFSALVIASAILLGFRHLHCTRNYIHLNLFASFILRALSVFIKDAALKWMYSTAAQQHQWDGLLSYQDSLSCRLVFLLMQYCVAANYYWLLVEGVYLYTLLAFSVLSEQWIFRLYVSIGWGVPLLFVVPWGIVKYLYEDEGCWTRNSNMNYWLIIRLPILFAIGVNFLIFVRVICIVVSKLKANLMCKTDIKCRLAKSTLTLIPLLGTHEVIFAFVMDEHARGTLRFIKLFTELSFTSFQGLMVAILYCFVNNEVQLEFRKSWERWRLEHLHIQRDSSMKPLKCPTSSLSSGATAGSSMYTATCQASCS
#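 Seeding at 200 cells/uL, 12 h culture, 24 hr compound treatment, then luciferase reagent and a luminescence read; cells are HEK293 stably expressing a constitutively active GLP-1R plus cAMP-responsive luciferase.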
# ClpP mod: qHTS Assay for Activators of ClpP; 1.9% of 340,000 active; Potency, µM (series often up to 57.5 µM), without a hit: at the highest dose activity change, negative = active; AID 651965, 2013; purified B. subtilis ClpP, FRET peptide cleavage, 20 min; ATP-dependent Clp protease proteolytic subunit (Bacillus subtilis (strain 168)), P80244; active = well fitted falling curve with a large enough effect; inconclusive = small, poorly fitted or top-dose-only effect; inactive = no such curve, though single readings can be large or run the other way; also: potency is read from the fitted curve at half-maximal effect; the source files actives as falling curves though it sought activators and does not explain the sign; nearly all actives have a fitted effect of over 65% in size
# Target sequence (P80244 whole entry, looked up): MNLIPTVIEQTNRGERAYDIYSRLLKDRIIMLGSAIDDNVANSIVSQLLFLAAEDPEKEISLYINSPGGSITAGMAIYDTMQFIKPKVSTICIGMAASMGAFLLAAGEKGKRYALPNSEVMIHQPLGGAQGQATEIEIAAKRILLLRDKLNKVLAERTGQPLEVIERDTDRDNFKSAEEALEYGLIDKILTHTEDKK
#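 Buffer: 100 mM Tris/HCl pH8, 100 mM KCl, 0.05% low protease BSA, 2.5% glycerol, 0.01% Tween-20. ClpP 10 microg/mL final; 20 min RT; delta FRET normalized to ADEP and DMSO controls.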
# GLP-1R agonist: agonists of human GLP-1 receptor. P43220. Potency, µM (titrated, usually from 45.6 µM), for the others: at the highest dose activation, most hits filed as activators. HEK293 GLP-1R CRE-luciferase, luminescence, 4-6 h; cells express a hypersensitive GLP-1R form. 0.007% of 380,000 active. AID 624172; also: potency is read from the fitted curve at half-maximal effect; % of control where 0% means no effect
# * marks the source's active call; other numbers are inactive results; ? = inconclusive; nt = not tested or not shown. Rows were chosen to be rich in hits. Some 5.7% of all compounds tested hit in one or more screens of this group. Unless noted, calls follow the shape of the dose curve; as a rule, active = well fitted curve in the direction sought with a large enough effect; inconclusive = small, poorly fitted or top-dose-only effect, or another doubt; inactive = no such curve, though single readings can be large; an effect the other way counts as inactive or inconclusive.
SMILES,GLP1R cytotox,DRD3 antagonist,DRD3 agonist,GLP1R inv ag,ClpP mod,GLP-1R agonist
Cn1c(=O)nc2n(-c3ccc(Cl)c(Cl)c3)c3cc(Cl)ccc3cc-2c1=O,-10.6%,nt,2.2,0.9%,?,-1.3%
O=C(O)c1ccccc1C(=O)Nc1ccc(-n2ccc(C(F)(F)F)n2)cc1,-5.0%,0.8,-1.6,12.7%,nt,1.1%
COc1cccc(C(=O)C2CCCN(Cc3cn[nH]c3C3CCCCC3)C2)c1 (stereo not given),-6.8%,-86.3*,-16.0,10µM*,nt,14.2%
c1ccc(CN2CCN(CCN3CCn4c3nc3ccccc34)CC2)cc1,-13.1%,-71.8*,0.6,-12.0%,-2.1%,-5.6%
CC1CCN(Cc2cnc(Cl)s2)CC1,-7.9%,-14.6,4.3,2.4%,0.2%,2.5%
C=C[C@]1(C)C[C@@H](OC(=O)CSC(C)(C)CNC(=O)[C@H](N)C(C)C)[C@]2(C)[C@H](C)CC[C@]3(CCC(=O)[C@H]32)[C@@H](C)[C@@H]1O,nt,nt,-2.2,nt,nt,nt
O=[N+]([O-])c1ccc2c(c1)C(N1CCOCC1)/C(=C/COc1ccc3ccccc3c1Br)O2 (stereo not given),0.5%,-21.7,-5.8,2.82µM*,0.2%,-4.4%
CN(C)C(CNC(=O)c1ccco1)c1cccs1 (stereo not given),3.8%,-23.7,-4.0,2.9%,11.2µM*,2.8%
Cc1cccc(-c2noc(CN(C(C)C)S(=O)(=O)c3ccc(Br)cc3)n2)c1,19.6%,nt,-8.3,?,-6.2%,nt
Cc1c(-n2c(O)c(C3=c4ccccc4=NC3=O)sc2=O)c(=O)n(-c2ccccc2)n1C,2.9%,-20.7,2.8,-17.2%,nt,-0.6%
O=C(O)/C(=C\c1ccc(Cl)c([N+](=O)[O-])c1)c1ccc(S(=O)(=O)N2CCCCC2)s1,7.1%,-7.4,-8.3,-2.2%,28.2µM*,-0.9%
O=C(CSc1nc2ccc(Cl)cc2[nH]1)NC1CCCc2ccccc21 (stereo not given),-17.9%,36.4,-3.4,8.91µM*,nt,16.1%
CC(C)n1cc(C#N)c(N)n1,0.1%,10.2,8.9,5.9%,-3.0%,-0.9%
N#Cc1cccc(-c2csc(C(O)(c3ccccc3)C(F)(F)F)n2)c1 (stereo not given),-27.2%,6.6,-3.7,?,-0.2%,11.6%
COc1ccc(CNc2nc3ccccc3n2CCN2CCCCC2)cc1,?,-64.5*,-19.7,10µM*,nt,13.9%
COc1ccc(-n2c(Cc3cccn3C)nnc2SCC(=O)Nc2ccccc2C)cc1,-10.2%,-7.4,-0.5,7.4%,0.4%,16.2%
COc1ccc(-c2noc([C@@H]3O[C@H](CO)[C@H](O)[C@H](O)[C@H]3O)n2)cc1OC,0.6%,?,-2.4,8.3%,-0.7%,-1.4%
CCCCn1nc2cc(C(=O)NCC34CC5CC(CC(C5)C3)C4)ccc2c1OCC,2.0%,-79.0*,-32.0,?,3.4%,15.7%
Cc1ccc2nc(SC(C)C(=O)NC3CCCc4ccccc43)[nH]c2c1 (stereo not given),-20.0%,-19.5,-1.7,?,25.1µM*,1.1%
O=C1CCC[C@H]2c3[nH]c4ccccc4c3CCN12,0.3%,-51.0*,-22.1,-12.9%,-8.2%,-0.6%
C=CCOc1ccccc1CN1CCC(Cc2ccccc2)CC1,?,-52.4*,-10.2,?,-4.2%,-2.2%
CC1(C)Cc2cccc(C(=O)NCc3ccco3)c2O1,12.7%,?,-7.0,11.6%,nt,10.0%
O=C(c1nc2nc(-c3ccc(Cl)cc3)cc(C(F)(F)F)n2n1)N1CCOCC1,-8.7%,23.1,3.2,8.6%,17.8µM*,-4.8%
COC(=O)c1c(C)oc(C)c1S(=O)(=O)N1CCCCC1,2.1%,14.9,7.1,-16.5%,17.8µM*,2.5%
CC(C)CNC(=O)C1(C)CCCN1C(=O)C(C)(C)Oc1ccc(Cl)cc1 (stereo not given),0.6%,-100.4*,-21.3,?,-1.3%,18.8%
SMILES,GLP1R cytotox,DRD3 antagonist,DRD3 agonist,GLP1R inv ag,ClpP mod,GLP-1R agonist
COc1ccc(-c2cc(C)no2)cc1S(=O)(=O)N1CCN(c2ccccn2)CC1,-8.4%,9.6,4.9,-6.6%,?,6.6%
O=C(CN1CCC(n2nnc3cc(F)ccc32)CC1)Nc1ccccc1N1CCOCC1,6.3%,-54.8*,-5.0,-1.4%,0.6%,25.3%
CC(NC(=O)CCC(=O)NC(C)C1COc2ccccc2O1)C1COc2ccccc2O1 (stereo not given),-14.2%,23.9,-9.9,8.91µM*,0.5%,6.5%
C=CCn1c(-c2csc(-c3ccc(Cl)cc3)n2)n[nH]c1=S,3.55µM*,0.0,-13.9,?,-10.8%,-24.9%
CC(=O)Nc1cccc(C(=O)OCC(=O)NC(=O)C2CCCCC2)c1,nt,nt,nt,nt,-5.0%,nt
Cn1c(Sc2ccc(Br)cc2)c(C=O)c2ccccc21,-19.9%,-8.8,-7.2,4.47µM*,-4.9%,-22.7%
CCOc1ccc(NC(=O)c2nc(S(=O)(=O)Cc3ccc(C)cc3)ncc2Cl)cc1,nt,nt,nt,nt,2.1%,nt
Cc1ccnc(NC(=O)Nc2ccc(Br)cc2Cl)c1,-2.5%,-53.7*,-14.2,12.3%,2.2%,11.9%
CN1CCN(c2nc(N3CCN(CCO)CC3)nc3ccccc23)CC1,?,19.5,2.8,?,-0.9%,-2.3%
NNC(=O)c1cc2c(ccc3ccccc32)o1,14.8%,-5.5,0.2,-16.1%,nt,1.5%
COc1ccc(C(CNC(=O)COc2ccc(C)c(C)c2)N2CCCCC2)cc1 (stereo not given),-11.6%,-100.0*,-17.2,?,0.0%,6.7%
C#CCNC(=O)C1=C[C@@H](c2ccc(C(F)(F)F)cc2)C[C@@H](OCCCCO)O1,1.7%,-51.6*,-2.0,16.7%,-5.4%,0.0%
Cc1ccc(-n2ncc(C(=O)Nc3ccc(Cl)cc3)c2C2CCNCC2)cc1C,?,-2.2,6.3,-27.0%,nt,0.1%
Cc1ccc2c(c1)N(C(=O)CCC(=O)NC1CCC(C)CC1)CCO2 (stereo not given),2.4%,-95.9*,-12.0,?,0.5%,-4.3%
Cc1cc2nnc(SCc3ccc(F)cc3)n2c2ccccc12,2.4%,nt,2.7,-6.7%,-23.5%,26.5%
Cc1cc(C)c2oc(-c3cccc(NC(=O)c4ccc(F)cc4)c3)nc2c1,-5.9%,0.0,-5.3,0.9%,1.3%,2.0%

# Screens deposited in PubChem by National Center for Advancing Translational Sciences (NCATS).
